Outcome and AC50 data for three compounds are collected here from PubChem BioAssay (EPA / NIEHS).

Activity calls are given as the source filed them. How the source made its calls: active means hit-call score of the fitted dose curve at least 0.9, where 1 is the maximum; inactive means score below 0.9.

Common to all, as to details: mRNA level, 48 h; actives raise or lower the signal
Read-out in assay [1]: Caspase-3 (Homo sapiens) (UniProt P42574)
The experiment in a line: LTEA_HepaRG_CASP3: Life Technologies and Expression Analysis (LTEA) Assay for cysteine-aspartic acid protease (CASP3) using HepaRG (AID 2283477). In outline:
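Transcript-level assay: CASP3 mRNA in human HepaRG after 48 h treatment, eight half-log concentrations from 100 uM in 0.5% DMSO, quantified by qRT-PCR.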

Read-out in assay [2]: Cytochrome P450 (CYP24A1), CYP24A1 (gene 1591)
The experiment in a line: LTEA_HepaRG_CYP24A1: Life Technologies and Expression Analysis (LTEA) Assay for Cytochrome P450 (CYP24A1) using HepaRG (AID 2283478). Summed up:
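Gene expression of CYP24A1 by TaqMan qRT-PCR in HepaRG after 48 h treatment, highest concentration 100 uM; activity fitted in both directions relative to DMSO vehicle.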

Read-out in assay [3]: Cytochrome P450 (CYP1A2), CYP1A2 (gene 1544)
The assay is described as follows: LTEA_HepaRG_CYP1A2: Life Technologies and Expression Analysis (LTEA) Assay for Cytochrome P450 (CYP1A2) using HepaRG (AID 2283479). Summed up: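 In duplicate wells, HepaRG cultures maintained in 0.5% DMSO were treated 48 h across an 8-point, half-log series topping at 100 uM; phenobarbital (1 mM) served as induction control. Expression was read by qRT-PCR.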

Read-out in assay [4]: cysteine-aspartic acid protease (CASP8), CASP8 (gene 841)
The experiment in a line: LTEA_HepaRG_CASP8: Life Technologies and Expression Analysis (LTEA) Assay for cysteine-aspartic acid protease (CASP8) using HepaRG (AID 2283480). Summed up: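 Differentiated HepaRG cells in serum-free induction medium, 48 h exposure, eight-point half-log series from 100 uM in 0.5% DMSO, duplicates. CASP8 mRNA by qRT-PCR, normalized to ACTB, GAPDH, POLR2A; bidirectional fit versus DMSO.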

Read-out in assay [5]: Cytochrome P450 (CYP2B6), CYP2B6 (gene 1555)
The experiment in a line: LTEA_HepaRG_CYP2B6: Life Technologies and Expression Analysis (LTEA) Assay for Cytochrome P450 (CYP2B6) using HepaRG (AID 2283481). In outline: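 Human HepaRG, 48 h dosing, 0.5% DMSO vehicle, top dose 100 uM. CYP2B6 transcript by qRT-PCR, housekeeping-normalized, bidirectional curve fit.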

Read-out in assay [6]: Cytochrome P450 2C19 (Homo sapiens) (UniProt P33261)
The assay is described as follows: LTEA_HepaRG_CYP2C19: Life Technologies and Expression Analysis (LTEA) Assay for CYP2C19 using HepaRG (AID 2283482). In outline:
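Endpoint: CYP2C19 mRNA change, bidirectional fit vs 0.5% DMSO. Cells: HepaRG, 48 h exposure, eight-point series topping at 100 uM. Quantitation: qRT-PCR normalized to ACTB, GAPDH, POLR2A.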

Read-out in assay [7]: CYP2C8 (gene 1558)
The experiment in a line: LTEA_HepaRG_CYP2C8: Life Technologies and Expression Analysis (LTEA) Assay for CYP2C8 using HepaRG (AID 2283483). Summed up: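 Differentiated HepaRG cells in serum-free induction medium exposed 48 h in duplicate to 8 half-log concentrations from 100 uM in 0.5% DMSO. CYP2C8 mRNA by qRT-PCR normalized to ACTB, GAPDH, POLR2A; bidirectional fit versus DMSO.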

Read-out in assay [8]: CYP2C9 (gene 1559)
The experiment in a line: LTEA_HepaRG_CYP2C9: Life Technologies and Expression Analysis (LTEA) Assay for CYP2C9 using HepaRG (AID 2283484). Summed up: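 Differentiated human HepaRG cells in serum-free induction medium were exposed 48 h to chemicals in 8-point half-log series from 100 uM (0.5% DMSO), in duplicate. CYP2C9 mRNA was measured by qRT-PCR, normalized to ACTB/GAPDH/POLR2A, with bidirectional fitting versus DMSO.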

Read-out in assay [9]: CYP2E1 (gene 1571)
The assay is described as follows: LTEA_HepaRG_CYP2E1: Life Technologies and Expression Analysis (LTEA) Assay for CYP2E1 using HepaRG (AID 2283485). Summed up: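 Differentiated HepaRG cells were treated in duplicate for 48 h with chemicals in 0.5% DMSO, from 100 uM downward in half-log dilutions. RNA was then analysed by qRT-PCR for CYP2E1 induction or loss.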

Read-out in assay [10]: CYP4A11 (gene 1579)
The assay is described as follows: LTEA_HepaRG_CYP4A11: Life Technologies and Expression Analysis (LTEA) Assay for CYP4A11 using HepaRG (AID 2283486). In outline:
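Human hepatic HepaRG cultures receive duplicate 48 h exposures across a concentration-response series topping at 100 uM. Expression changes in CYP4A11 are measured by qRT-PCR relative to DMSO controls.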

Read-out in assay [11]: Cytochrome P450 3A4 (Homo sapiens) (UniProt P08684)
The experiment in a line: LTEA_HepaRG_CYP3A4: Life Technologies and Expression Analysis (LTEA) Assay for CYP3A4 using HepaRG (AID 2283487). Summed up: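 HepaRG, 48 h exposure, 8-pt CRC from 100 uM (half-log), 0.5% DMSO, duplicates; serum-free induction medium. Readout: CYP3A4 mRNA, qRT-PCR, ACTB/GAPDH/POLR2A normalization. Bidirectional fit vs DMSO.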

Read-out in assay [12]: DNA damage-inducible transcript 3 (DDIT3), DDIT3 (gene 1649)
The assay is described as follows: LTEA_HepaRG_DDIT3: Life Technologies and Expression Analysis (LTEA) Assay for DNA damage-inducible transcript 3 (DDIT3) using HepaRG (AID 2283488). In outline:
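Changes in DDIT3 transcript, in either direction relative to 0.5% DMSO vehicle, were quantified by TaqMan qRT-PCR after 48 h chemical exposure of HepaRG cells at 8 concentrations, maximum 100 uM.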

Read-out in assay [13]: Pro-epidermal growth factor (Homo sapiens) (UniProt P01133)
The assay is described as follows: LTEA_HepaRG_EGF: Life Technologies and Expression Analysis (LTEA) Assay for Epidermal growth factor (EGF) using HepaRG (AID 2283489). Summed up: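 Concentration-response mRNA assay: HepaRG cells dosed 48 h (max 100 uM, 0.5% DMSO), EGF measured by qRT-PCR and normalized to ACTB/GAPDH/POLR2A.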

Read-out in assay [14]: Early growth response protein 1 (EGR1) transcription factor, EGR1 (gene 1958)
The experiment in a line: LTEA_HepaRG_EGR1: Life Technologies and Expression Analysis (LTEA) Assay for Early growth response protein 1 (EGR1) transcription factor using HepaRG (AID 2283490). In outline: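 Differentiated HepaRG cells in serum-free induction medium exposed 48 hours, duplicate, to 8 half-log concentrations up to 100 uM in 0.5% DMSO. EGR1 mRNA measured by TaqMan qRT-PCR, normalized to ACTB, GAPDH, POLR2A; bidirectional fit versus DMSO.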

Read-out in assay [15]: Ezrin (EZR), EZR (gene 7430)
The assay is described as follows: LTEA_HepaRG_EZR: Life Technologies and Expression Analysis (LTEA) Assay for Ezrin (EZR) using HepaRG (AID 2283491). Summed up:
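Read-out is EZR transcript level by qRT-PCR, normalized to three housekeeping genes and fitted bidirectionally against the DMSO control. Human HepaRG cells received test chemicals for 48 h at eight half-log concentrations up to 100 uM in 0.5% DMSO.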

Read-out in assay [16]: Cytochrome P450 3A7 (Homo sapiens) (UniProt P24462)
The assay is described as follows: LTEA_HepaRG_CYP3A7: Life Technologies and Expression Analysis (LTEA) Assay for CYP3A7 using HepaRG (AID 2283492). In outline:
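qRT-PCR of CYP3A7 in HepaRG lysates after 48 h treatment; concentration-response (8 points, max 100 uM) analysed bidirectionally relative to 0.5% DMSO controls.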

Read-out in assay [17]: CYP3A5 (gene 1577)
The assay is described as follows: LTEA_HepaRG_CYP3A5: Life Technologies and Expression Analysis (LTEA) Assay for CYP3A5 using HepaRG (AID 2283493). In outline: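 mRNA induction or loss of CYP3A5 assessed in HepaRG after 48 h dosing, 100 uM top concentration, duplicate wells; TaqMan qRT-PCR with ACTB, GAPDH, POLR2A normalization; 0.5% DMSO as negative control.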

Read-out in assay [18]: Fatty Acid-Binding Protein 1 (FABP1), FABP1 (gene 2168)
The assay is described as follows: LTEA_HepaRG_FABP1: Life Technologies and Expression Analysis (LTEA) Assay for Fatty Acid-Binding Protein 1 (FABP1) using HepaRG (AID 2283494). Summed up: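 Differentiated human HepaRG cells exposed 48 h in serum-free induction medium to eight half-log concentrations up to 100 uM (0.5% DMSO), duplicate. FABP1 mRNA by qRT-PCR, normalised to ACTB, GAPDH, POLR2A; bidirectional fitting against DMSO.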

Read-out in assay [19]: Cytochrome P450 4A22 (Homo sapiens) (UniProt Q5TCH4)
The experiment in a line: LTEA_HepaRG_CYP4A22: Life Technologies and Expression Analysis (LTEA) Assay for Cytochrome P450 4A22 (CYP4A22) using HepaRG (AID 2283495). Summed up:
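Concentration-response (8 points, max 100 uM, 0.5% DMSO) in human HepaRG liver cells after 48 h exposure. CYP4A22 mRNA by TaqMan qRT-PCR with housekeeping-gene normalization.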

Read-out in assay [20]: Cytochrome P450 7A1 (Homo sapiens) (UniProt P22680)
The experiment in a line: LTEA_HepaRG_CYP7A1: Life Technologies and Expression Analysis (LTEA) Assay for Cytochrome P450 7A1 (CYP7A1) using HepaRG (AID 2283496). Summed up: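 Gene expression endpoint in human HepaRG liver cells treated for 48 h with test chemicals (up to 100 uM, 0.5% DMSO). Values come from bidirectional concentration-response fitting versus DMSO.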

Sequence of Cytochrome P450 3A7 (Homo sapiens) (P24462 whole entry, looked up): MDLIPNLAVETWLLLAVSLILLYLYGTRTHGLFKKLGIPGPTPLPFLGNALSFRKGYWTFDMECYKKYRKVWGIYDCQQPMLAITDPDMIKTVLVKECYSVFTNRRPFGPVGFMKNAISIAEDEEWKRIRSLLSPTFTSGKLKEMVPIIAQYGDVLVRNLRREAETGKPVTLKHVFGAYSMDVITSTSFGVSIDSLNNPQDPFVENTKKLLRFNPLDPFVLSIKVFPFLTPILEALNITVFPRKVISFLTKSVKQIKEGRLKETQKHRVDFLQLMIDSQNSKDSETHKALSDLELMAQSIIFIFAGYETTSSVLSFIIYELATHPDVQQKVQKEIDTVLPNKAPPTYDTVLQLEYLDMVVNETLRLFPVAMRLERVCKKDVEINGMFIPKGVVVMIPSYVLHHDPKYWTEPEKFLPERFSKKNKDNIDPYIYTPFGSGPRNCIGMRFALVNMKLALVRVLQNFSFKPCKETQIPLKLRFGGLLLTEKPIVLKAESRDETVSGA
Sequence of Caspase-3 (Homo sapiens) (P42574 whole entry, looked up): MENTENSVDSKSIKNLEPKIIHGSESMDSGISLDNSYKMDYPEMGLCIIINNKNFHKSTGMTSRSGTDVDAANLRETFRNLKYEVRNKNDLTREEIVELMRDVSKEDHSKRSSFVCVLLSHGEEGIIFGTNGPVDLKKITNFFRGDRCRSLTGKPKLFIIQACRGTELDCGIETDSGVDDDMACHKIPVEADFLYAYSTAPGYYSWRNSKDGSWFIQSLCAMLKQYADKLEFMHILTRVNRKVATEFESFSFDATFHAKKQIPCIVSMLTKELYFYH
Sequence of Cytochrome P450 3A4 (Homo sapiens) (P08684 whole entry, looked up): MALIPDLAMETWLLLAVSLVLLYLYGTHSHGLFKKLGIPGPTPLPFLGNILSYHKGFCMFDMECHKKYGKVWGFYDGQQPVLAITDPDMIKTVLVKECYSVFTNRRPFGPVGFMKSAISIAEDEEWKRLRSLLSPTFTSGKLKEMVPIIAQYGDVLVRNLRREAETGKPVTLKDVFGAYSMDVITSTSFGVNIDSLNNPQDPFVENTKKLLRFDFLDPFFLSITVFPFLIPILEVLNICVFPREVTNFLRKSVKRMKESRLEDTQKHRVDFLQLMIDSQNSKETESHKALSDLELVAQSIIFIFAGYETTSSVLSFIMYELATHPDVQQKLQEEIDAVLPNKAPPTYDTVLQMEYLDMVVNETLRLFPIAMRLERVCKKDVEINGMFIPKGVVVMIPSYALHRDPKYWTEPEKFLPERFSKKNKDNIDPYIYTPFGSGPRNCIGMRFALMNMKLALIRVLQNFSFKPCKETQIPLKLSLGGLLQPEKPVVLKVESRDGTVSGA
Sequence of Cytochrome P450 2C19 (Homo sapiens) (P33261 whole entry, looked up): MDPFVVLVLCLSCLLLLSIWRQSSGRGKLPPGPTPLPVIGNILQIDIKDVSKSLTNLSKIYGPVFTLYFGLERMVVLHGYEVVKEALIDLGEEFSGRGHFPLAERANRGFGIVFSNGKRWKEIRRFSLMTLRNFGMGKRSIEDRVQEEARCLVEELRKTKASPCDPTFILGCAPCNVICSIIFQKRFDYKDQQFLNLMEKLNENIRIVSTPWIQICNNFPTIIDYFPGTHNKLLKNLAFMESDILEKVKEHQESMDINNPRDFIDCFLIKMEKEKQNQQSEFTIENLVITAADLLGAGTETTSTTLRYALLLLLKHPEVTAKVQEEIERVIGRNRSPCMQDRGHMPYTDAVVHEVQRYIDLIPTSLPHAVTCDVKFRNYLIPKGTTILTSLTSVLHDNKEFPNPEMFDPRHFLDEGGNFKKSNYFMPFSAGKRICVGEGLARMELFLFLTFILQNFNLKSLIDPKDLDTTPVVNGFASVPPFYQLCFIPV

Consider `CC(=O)OCCOCCOCCOC(C)=O`, for which the result in assay [1], in assay [2], in [3], in assay [4], in assay [5] and in [6] was inactive. Also, the compound was called inactive in [7], in [8], in assay [9], in [10], in assay [11] and in [12]. The result in [13], in assay [14], in assay [15], in assay [16], in assay [17] and in [18] was inactive. Besides, the compound was called inactive in [19] and in assay [20].

One may read the AC50 as the concentration giving half of the maximal activity seen. On to `Cc1nc(C)nc(N2C[C@@H](C)N(c3ccnc([C@@H](C)O)n3)[C@@H](C)C2)n1`, for which the compound was called inactive in assay [1], in [2], in assay [3], in [4], in assay [5] and in assay [6]. Also, the call in [7], in [9], in [11], in [12], in assay [13] and in assay [14] was inactive. The compound was called inactive in assay [17], in assay [18] and in assay [20]. Further, the AC50 in assay [8] was 25 µM (active); in assay [10], 9.39 µM (active); in [16], 13.8 µM (active); in assay [19] it was 0.682 µM (active).

On to `O=C(OCCCCCOC(=O)c1ccccc1)c1ccccc1`, for which the AC50 was 0.627 µM (active) in [1]; 1.58 µM (active) in assay [3]; 0.942 µM (active) in assay [4]; 0.969 µM (active) in assay [5]; 2.44 µM (active) in assay [6]; 0.726 µM (active) in assay [7]. Further, the AC50 is 1.94 µM (active) in assay [10]; 1.38 µM (active) in assay [12]; 2.17 µM (active) in assay [13]; 2.31 µM (active) in assay [16]; 2.98 µM (active) in [19]. For the same compound, the compound was called inactive in [2], in [8], in assay [9], in assay [11], in assay [14] and in assay [17]. In addition, the result in assay [18] and in assay [20] was inactive.
